Experiment [1] in a line: antimalarial activity against Dd2 strain (AID 2302;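 active = growth inhibition above 50% at the single 2 µM test dose, taken to imply half-maximal potency below 2 µM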;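 also: 0% = DMSO untreated growth and 100% = chloroquine plus artemisinin killed control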). As to conditions: P. falciparum Dd2 in RBCs, LDH growth readout, 72 h; at 2 µM; stronger effect = higher value.
The nature of experiment [2]: human hepatoma cell viability loss – ATP luminescence, cytotoxicity control for P. falciparum antimalarial project, primary screen (AID 2303;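 active = inhibition above 50%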;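 also: 0% = DMSO wells and 100% = digitonin-killed cells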). Conditions: HepG2 viability, 24-48 h, at 10 µM, stronger effect = higher value.
Experiment [3] concerns the target L-lactate dehydrogenase (Plasmodium falciparum (isolate CDC / Honduras)) (UniProt Q27743). Kind of experiment: PfLDH activity inhibition – cell lysate, 3D7 strain, counter-screen for P. falciparum growth inhibition project (AID 2304).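 Also: 0% = vehicle and 100% = reference inhibitor.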 As to conditions: P. falciparum 3D7 crude extract, LDH APAD/NBT absorbance; at 2 µM; stronger effect = higher value.
Experiment [4] can be described thus: inhibition of 3D7 malaria parasite growth – strain 3D7 (AID 2306).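 Also: 0% = DMSO wells and 100% = chloroquine plus artemisinin control wells.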 Conditions: P. falciparum 3D7 erythrocytic growth, LDH absorbance, 72 h; at 2 µM; stronger effect = higher value.
The target in experiment [5] is Calcium-dependent protein kinase 1 (Plasmodium falciparum (isolate 3D7)) (UniProt P62344). The experiment in a line: PfCDPK1 kinase inhibitors, biochemical, TCAMS library (AID 1159585; cut-off not given, nearly all actives have IC50 up to about 0.98 µM;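 also: inhibitors leave more ATP so luminescence rises with inhibition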). As to conditions: recombinant PfCDPK1, Kinase-Glo ATP depletion luminescence.
Experiment [6] addresses Plasmodium falciparum protein kinase 6 (PK6, PF3D7_1337100) (UniProt Q8IDW1). Kind of experiment: PfPK6 kinase inhibitors, biochemical, TCAMS library (AID 1159586). As to conditions: recombinant PfPK6, Kinase-Glo ATP depletion luminescence. For orientation: Kinase-Glo reads ATP consumption through a luciferase reaction.
For experiment [7], the target named is Protein kinase 7 (PK7), Plasmodium falciparum 3D7 (PF3D7_0213400) (UniProt Q7YTF7). The experiment in a line: inhibition of Plasmodium PK7 catalytic activity – biochemical, TCAMS antimalarial set, Kinase-Glo luminescence (AID 1159587). As to conditions: recombinant PfPK7, Kinase-Glo ATP depletion luminescence.
In experiment [8] the target is Calcium-dependent protein kinase 4 (Plasmodium falciparum (isolate 3D7)) (UniProt Q8IBS5). Kind of experiment: PfCDPK4 kinase inhibitors, biochemical, TCAMS library (AID 1159588; cut-off not given, nearly all actives have IC50 up to about 0.91 µM). As to conditions: recombinant PfCDPK4, Kinase-Glo ATP depletion luminescence.

Unmarked numbers belong to inactive results. For some of these results: Measured potencies and affinities stand elsewhere. Calls of active or inactive are those of the source. Unless noted, no rule for the calls is given here.

Chain of Plasmodium falciparum protein kinase 6 (PK6, PF3D7_1337100) (Q8IDW1 1-305): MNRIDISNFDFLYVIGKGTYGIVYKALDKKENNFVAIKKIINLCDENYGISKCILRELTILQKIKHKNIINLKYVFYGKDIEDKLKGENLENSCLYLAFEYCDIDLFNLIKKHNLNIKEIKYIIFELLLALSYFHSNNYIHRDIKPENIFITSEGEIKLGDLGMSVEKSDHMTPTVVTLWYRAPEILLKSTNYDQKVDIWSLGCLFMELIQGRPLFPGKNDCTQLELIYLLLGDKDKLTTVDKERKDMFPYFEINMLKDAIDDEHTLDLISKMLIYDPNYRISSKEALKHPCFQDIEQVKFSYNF
Chain of L-lactate dehydrogenase (Plasmodium falciparum (isolate CDC / Honduras)) (Q27743 whole entry, looked up): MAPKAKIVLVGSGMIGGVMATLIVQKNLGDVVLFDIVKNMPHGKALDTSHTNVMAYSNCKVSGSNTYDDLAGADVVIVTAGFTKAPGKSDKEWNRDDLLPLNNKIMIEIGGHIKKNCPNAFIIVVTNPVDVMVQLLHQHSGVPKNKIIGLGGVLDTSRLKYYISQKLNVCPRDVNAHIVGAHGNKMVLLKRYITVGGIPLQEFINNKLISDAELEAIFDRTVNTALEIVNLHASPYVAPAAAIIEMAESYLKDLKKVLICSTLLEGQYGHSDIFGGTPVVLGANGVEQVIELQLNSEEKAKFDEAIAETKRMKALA
Chain of Protein kinase 7 (PK7), Plasmodium falciparum 3D7 (PF3D7_0213400) (Q7YTF7 1-343): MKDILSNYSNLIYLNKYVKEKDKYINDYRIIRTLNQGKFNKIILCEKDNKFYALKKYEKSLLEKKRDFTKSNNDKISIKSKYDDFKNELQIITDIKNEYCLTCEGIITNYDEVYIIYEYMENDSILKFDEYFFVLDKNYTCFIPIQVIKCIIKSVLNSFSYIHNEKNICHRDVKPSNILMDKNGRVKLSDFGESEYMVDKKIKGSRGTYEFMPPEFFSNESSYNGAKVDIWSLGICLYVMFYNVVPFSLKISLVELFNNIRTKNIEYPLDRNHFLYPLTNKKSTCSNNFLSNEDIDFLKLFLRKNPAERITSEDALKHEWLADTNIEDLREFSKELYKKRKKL
Chain of Calcium-dependent protein kinase 1 (Plasmodium falciparum (isolate 3D7)) (P62344 whole entry, looked up): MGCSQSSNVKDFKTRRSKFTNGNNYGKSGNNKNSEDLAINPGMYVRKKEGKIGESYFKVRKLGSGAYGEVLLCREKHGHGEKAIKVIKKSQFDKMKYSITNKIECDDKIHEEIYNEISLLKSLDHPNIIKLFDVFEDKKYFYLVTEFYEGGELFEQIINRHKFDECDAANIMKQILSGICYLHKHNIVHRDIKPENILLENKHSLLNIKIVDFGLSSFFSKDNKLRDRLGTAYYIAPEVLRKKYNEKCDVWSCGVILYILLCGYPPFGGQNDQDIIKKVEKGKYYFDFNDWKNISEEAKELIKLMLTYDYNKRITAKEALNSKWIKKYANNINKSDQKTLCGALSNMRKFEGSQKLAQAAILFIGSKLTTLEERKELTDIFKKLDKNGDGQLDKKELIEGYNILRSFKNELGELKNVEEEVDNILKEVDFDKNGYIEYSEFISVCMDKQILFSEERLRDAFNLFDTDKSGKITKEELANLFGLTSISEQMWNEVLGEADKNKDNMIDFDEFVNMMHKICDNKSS
Chain of Calcium-dependent protein kinase 4 (Plasmodium falciparum (isolate 3D7)) (Q8IBS5 whole entry, looked up): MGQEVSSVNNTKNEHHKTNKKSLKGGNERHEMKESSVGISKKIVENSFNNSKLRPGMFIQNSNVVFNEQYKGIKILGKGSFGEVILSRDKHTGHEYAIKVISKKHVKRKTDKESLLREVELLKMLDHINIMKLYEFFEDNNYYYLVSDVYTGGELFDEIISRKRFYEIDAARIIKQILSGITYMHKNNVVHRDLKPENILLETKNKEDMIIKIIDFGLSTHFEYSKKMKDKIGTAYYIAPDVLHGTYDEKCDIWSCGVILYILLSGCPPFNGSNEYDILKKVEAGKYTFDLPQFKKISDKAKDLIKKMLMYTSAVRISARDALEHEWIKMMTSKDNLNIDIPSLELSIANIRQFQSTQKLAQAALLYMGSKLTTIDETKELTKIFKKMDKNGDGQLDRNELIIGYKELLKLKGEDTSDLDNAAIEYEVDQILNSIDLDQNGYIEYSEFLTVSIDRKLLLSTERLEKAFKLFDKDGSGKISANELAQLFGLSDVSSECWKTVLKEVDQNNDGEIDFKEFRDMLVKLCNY

`O=C(Nc1ccc(C(F)(F)F)cc1)c1ccc(S(=O)(=O)NC2CCN(Cc3ccccc3)C2)cc1` (stereo not given): the growth inhibition in experiment [1] is 5%; in experiment [4], 101% (active). Besides, the inhibition in experiment [2] is 42%; in experiment [3] it was 5%. The result in experiment [5], in experiment [6], in experiment [7] and in experiment [8] was inactive.

Consider `OCCN1CCN(C(=S)Nc2ccccc2)CC1`, for which the growth inhibition was 7% in experiment [1] and 97% (active) in experiment [4]. Besides, the values for the inhibition in experiment [2] and in experiment [3] were 6% and 2%, respectively. For the same molecule, the outcome in experiment [5], in experiment [6], in experiment [7] and in experiment [8] was inactive.

As to `CC1CCCN1Cc1cccc(-c2ccc(C(=O)NCCOc3ccccc3)s2)c1` (stereo not given), the growth inhibition in experiment [1] is 0%; in experiment [4], 83% (active). The figures for the inhibition in experiment [2] and in experiment [3] were 26% and -3%, respectively. In addition, the outcome in experiment [5], in experiment [6], in experiment [7] and in experiment [8] was inactive.

`CN1CCN(c2ccnc3ccc(NC(=O)Nc4ccccc4Br)cc23)CC1`: the growth inhibition was 95% (active) in experiment [1] and 100% (active) in experiment [4]. Besides, the inhibition was 4% in experiment [2] and -3% in experiment [3]. Further, the result in experiment [5], in experiment [6], in experiment [7] and in experiment [8] was inactive.

As for `CCNC(=O)Nc1ccc(-c2cccc(-c3nc4c(C)cccc4[nH]3)c2)cc1`, the values for the growth inhibition in experiment [1] and in experiment [4] were 34% and 91% (active), respectively. For the same molecule, the inhibition in experiment [2] is 16%; in experiment [3] it was -8%. In addition, the result in experiment [5], in experiment [6], in experiment [7] and in experiment [8] was inactive.

`CCc1cn2c3c(cc(C(=O)N[C@@H](Cc4ccccc4)[C@H](O)CNCc4cccc(C)c4)cc13)N(C)S(=O)(=O)CC2`: the figures for the growth inhibition in experiment [1] and in experiment [4] were 98% (active) and 96% (active), respectively. For the same molecule, the inhibition in experiment [2] and in experiment [3] was 5% throughout. The outcome in experiment [5], in experiment [6], in experiment [7] and in experiment [8] was inactive.

`Cc1cc(SC(C)(C)C)cc2c(Cl)c(C(N)=O)cnc12`: the growth inhibition in experiment [1] and in experiment [4] was 98% (active) in each case. Further, the inhibition is 83% (active) in experiment [2] and 0% in experiment [3]. The outcome in experiment [5], in experiment [6], in experiment [7] and in experiment [8] was inactive.

`COc1ccc(CNC2CCCC2)cc1-c1ccc(S(=O)(=O)NCCN2CCCC2)s1`: the growth inhibition is 17% in experiment [1] and 96% (active) in experiment [4]. The inhibition in experiment [2] was 17%; in experiment [3] it was -3%. Further, the result in experiment [5], in experiment [6], in experiment [7] and in experiment [8] was inactive.

Take `Oc1cc2c(cc1CN1CCN(Cc3ccccc3F)CC1)CCC2`: the values for the growth inhibition in experiment [1] and in experiment [4] were 94% (active) and 98% (active), respectively. Further, the inhibition in experiment [2] is 2%; in experiment [3], -3%. Moreover, the outcome in experiment [5], in experiment [6], in experiment [7] and in experiment [8] was inactive.

As for `Cc1ccc(O)c(-c2cc(C(=O)Nc3ccc(S(=O)(=O)N4CCCC(C)C4)cc3)[nH]n2)c1` (stereo not given), the growth inhibition is 97% (active) in experiment [1] and 96% (active) in experiment [4]. In addition, the inhibition in experiment [2] was 27%; in experiment [3] it was -2%. For the same molecule, the outcome in experiment [5], in experiment [6], in experiment [7] and in experiment [8] was inactive.

Consider `C[C@H](Cc1ccc(OCCCCCCOc2ccc(C[C@@H](C)NC[C@H](O)c3cccc(Cl)c3)cc2)cc1)NC[C@H](O)c1cccc(Cl)c1`, for which the growth inhibition in experiment [1] and in experiment [4] was 99% (active) in each case. Also, the inhibition in experiment [2] is 99% (active); in experiment [3], 3%. The outcome in experiment [5], in experiment [6], in experiment [7] and in experiment [8] was inactive.

As for `Cc1nnsc1C(=O)Nc1cccc(-c2ccc(-c3nc4ccc(C(F)(F)F)cc4[nH]3)cc2)c1`, the growth inhibition is 97% (active) in experiment [1] and 99% (active) in experiment [4]. Also, the figures for the inhibition in experiment [2] and in experiment [3] were 62% (active) and 3%, respectively. Further, the result in experiment [5], in experiment [6], in experiment [7] and in experiment [8] was inactive.

Regarding `CN1CCN(CCCSc2ccc3c(c2)ncn3-c2cc(OCc3ccccc3C(F)(F)F)c(C(N)=O)s2)CC1`, the growth inhibition was 86% (active) in experiment [1] and 101% (active) in experiment [4]. Besides, the inhibition was 28% in experiment [2] and 8% in experiment [3]. Further, the outcome in experiment [5], in experiment [6], in experiment [7] and in experiment [8] was inactive.

On to `O=C(Nc1ccc(Cn2ncc(N3CCCNCC3)c(Cl)c2=O)cc1)Nc1cccc(SC(F)(F)F)c1`, for which the figures for the growth inhibition in experiment [1] and in experiment [4] were 33% and 92% (active), respectively. Moreover, the inhibition in experiment [2] is 12%; in experiment [3] it was 4%. In addition, the outcome in experiment [5], in experiment [6], in experiment [7] and in experiment [8] was inactive.

For the molecule `CCN(CC)CCN(Cc1ccc(-c2ccc(C(F)(F)F)cc2)cc1)C(=O)Cn1c(SCc2ccc(F)cc2)cc(=O)c2ccccc21`, the growth inhibition was 70% (active) in experiment [1] and 101% (active) in experiment [4]. Besides, the results for the inhibition in experiment [2] and in experiment [3] were 50% (active) and -5%, respectively. Besides, the result in experiment [5], in experiment [6], in experiment [7] and in experiment [8] was inactive.

Take `CCN(Cc1ccccc1)C1CCN(Cc2cc(Br)ccc2O)CC1`: the growth inhibition in experiment [1] and in experiment [4] was 97% (active) each time. The inhibition in experiment [2] is 6%; in experiment [3], -1%. In addition, the outcome in experiment [5], in experiment [6], in experiment [7] and in experiment [8] was inactive.

Consider `COc1cc2nc(N(C)C)nc(Nc3ccc(OCc4ccccc4)cc3)c2cc1OC`, for which the growth inhibition was 101% (active) in experiment [1] and 100% (active) in experiment [4]. Besides, the inhibition in experiment [2] was 91% (active); in experiment [3] it was -8%. Moreover, the outcome in experiment [5], in experiment [6], in experiment [7] and in experiment [8] was inactive.

For `NC1=NC(c2ccccc2)(c2ccccc2)C(=O)N1Cc1ccc(-c2ccncc2)cc1`, the growth inhibition in experiment [1] is 74% (active); in experiment [4], 96% (active). The inhibition in experiment [2] is 20%; in experiment [3] it was 5%. The result in experiment [5], in experiment [6], in experiment [7] and in experiment [8] was inactive.

On to `NC(N)=NC(=O)Nc1cc(Cl)c(Br)c(Cl)c1`, for which the growth inhibition in experiment [1] and in experiment [4] was 101% (active) throughout. Moreover, the inhibition was 6% in experiment [2] and 4% in experiment [3]. Further, the outcome in experiment [5], in experiment [6], in experiment [7] and in experiment [8] was inactive.

`COc1cc(NC(=O)Nc2cc(C)nc3ccccc23)cc(OC)c1`: the growth inhibition in experiment [1] is 57% (active); in experiment [4] it was 104% (active). In addition, the inhibition in experiment [2] was 5%; in experiment [3] it was -4%. In addition, the outcome in experiment [5], in experiment [6], in experiment [7] and in experiment [8] was inactive.

As a reminder, the inhibition is the change of the read-out against control, counted positive when it falls.

These data come from PubChem BioAssay.
